Our source for the NP40-soluble protein abundance values is the supplement of paper PMC6411743.

In this test the target is T1, FARSB (UniProt Q9NSD9).
T1 sequence (whole entry): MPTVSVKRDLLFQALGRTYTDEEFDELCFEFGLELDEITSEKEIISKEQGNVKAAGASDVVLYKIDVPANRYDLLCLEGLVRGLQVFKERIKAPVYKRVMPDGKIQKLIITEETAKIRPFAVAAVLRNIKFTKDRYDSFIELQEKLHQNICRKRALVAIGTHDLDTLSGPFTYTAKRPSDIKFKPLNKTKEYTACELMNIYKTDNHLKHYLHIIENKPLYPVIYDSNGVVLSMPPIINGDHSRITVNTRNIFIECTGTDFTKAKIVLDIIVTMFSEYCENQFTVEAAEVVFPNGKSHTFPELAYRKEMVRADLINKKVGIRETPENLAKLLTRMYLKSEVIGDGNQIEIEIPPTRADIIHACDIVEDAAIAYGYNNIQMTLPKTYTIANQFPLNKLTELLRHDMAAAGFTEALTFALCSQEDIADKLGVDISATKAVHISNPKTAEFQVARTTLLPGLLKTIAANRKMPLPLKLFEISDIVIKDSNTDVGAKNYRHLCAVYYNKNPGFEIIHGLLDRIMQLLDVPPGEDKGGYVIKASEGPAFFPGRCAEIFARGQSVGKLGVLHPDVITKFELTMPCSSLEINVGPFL
Kind of test: NP40-soluble protein abundance relative to vehicle (solubility fold change) (ratio); higher = more soluble protein in presence of GTP. On the procedure: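 Solubility proteome profiling in Jurkat crude lysate. Lysate was treated with Mg-GTP (0.1-10 mM) for 10 min at room temperature and 3 min at 37 °C, then solubilised with 0.8% NP40 and benzonase, followed by ultracentrifugation. Proteins were quantified by TMT10 LC-MS/MS; the value is the NP40-soluble abundance relative to the NP40-processed vehicle, from 3 independent experiments.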

± gives the standard deviation of the averaged measurements. About 5,400 targets were measured; listed, in parts, are those with the largest changes and a random draw of the rest.

For `Nc1nc2c(ncn2[C@@H]2O[C@H](COP(=O)(O)OP(=O)(O)OP(=O)(O)O)[C@@H](O)[C@H]2O)c(=O)[nH]1` [guanosine triphosphate], the NP40-soluble protein abundance was 1.05 ± 0.043 (concentration: 0.1mM); 1.06 ± 0.074 (concentration: 0.5mM); 0.933 ± 0.035 (concentration: 1mM); 0.944 ± 0.091 (concentration: 2mM); 0.954 ± 0.064 (concentration: 4mM); 0.925 ± 0.059 (concentration: 6mM). The NP40-soluble protein abundance runs as follows: (concentration: 8mM) 0.875 ± 0.012; (concentration: 10mM) 0.844 ± 0.057.
